# Results published in PubChem BioAssay (NCI).
# The panel holds about 83,000 compounds, 20% with a hit somewhere; the sample as a whole holds those more often.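 Testing used 96-well plates and a 48-hour single-concentration exposure. Example: -40 means 40% of the starting cells died.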 Values without a mark were called inactive. Active and inactive are the calls of the source. Rule for the calls: active = growth percent below 10; inactive = the rest.
# Experiments:
# Assay in all cases: NCI-60 one-dose screen, 48 h (100 = growth as untreated, 0 = no growth, -100 = all killed)
# Conditions in all cases: 10 µM
# [1] = test system: RPMI-8226 leukemia
# [2] = test system: OVCAR-8 ovarian
# [3] = test system: OVCAR-5 ovarian
# [4] = test system: OVCAR-4 ovarian
# [5] = test system: SK-OV-3 ovarian
# [6] = test system: IGROV1 ovarian
# [7] = test system: OVCAR-3 ovarian
# [8] = test system: HS 578T breast
# [9] = test system: NCI/ADR-RES ovarian
# [10] = test system: T-47D breast
# [11] = test system: MDA-MB-435 melanoma
# [12] = test system: SW-620 colon
# [13] = test system: MCF7 breast
# [14] = test system: HCT-116 colon
# [15] = test system: HCC-2998 colon
# [16] = test system: KM12 colon
# [17] = test system: BT-549 breast
SMILES,growth [1],growth [2],growth [3],growth [4],growth [5],growth [6],growth [7],growth [8],growth [9],growth [10],growth [11],growth [12],growth [13],growth [14],growth [15],growth [16],growth [17]
COc1cc(CNc2ccccc2C(=O)N2CCN(C(=O)c3cc(-c4cc(OC)c(OC)c(OC)c4)n4nc(-c5ccccc5)cc4n3)CC2)cc(OC)c1OC,52.1%,65.1%,88.1%,61.5%,59.9%,44.7%,4.83% (active),42.9%,15.6%,60.6%,-47.6% (active),26.3%,6.61% (active),21.6%,40.3%,17.8%,
CC/C(=C(/c1ccc(OCCN(C)C)cc1)c1ccc(OC(=O)CCCCCCCCC(=O)c2c(C)[nH]c(/C=C3\N=C(c4ccc[nH]4)C=C3OC)c2C)cc1)c1ccccc1,48.4%,86.8%,103%,61.6%,80.7%,90.3%,89.6%,58.3%,91.8%,,52.8%,53.8%,-2.49% (active),21.6%,100%,,69.2%
Clc1ccccc1N=Cc1ccc2c(c1)OCO2,96.2%,103%,105%,104%,108%,111%,116%,117%,106%,,99.8%,114%,90.5%,103%,103%,98.8%,78.2%
NC1(C(=O)O)CSSC1,100%,40.7%,113%,76.8%,108%,90%,93%,53.6%,59.8%,,89.4%,99.4%,43.4%,83.1%,118%,93.4%,85.4%
O=C(N/N=C/c1ccccc1)C(Oc1ccccc1)c1ccccc1 (stereo unspecified),98.1%,100%,101%,102%,104%,98.9%,105%,98.4%,75.2%,,44%,96.2%,97.9%,87.2%,97.3%,84.5%,105%
C=C(C(=O)c1ccccc1)C(NC(C)(C)C)c1ccccc1 (stereo unspecified),-3.32% (active),-32% (active),-29.2% (active),-13.1% (active),67.9%,3.59% (active),-65.9% (active),36.8%,-7% (active),,7.63% (active),-19.7% (active),9.57% (active),-90.6% (active),1.14% (active),25.8%,34.8%
CCCCCCCC(C)NCCO (stereo unspecified),107%,98.7%,111%,118%,93.6%,103%,101%,99.4%,111%,100%,97.6%,106%,97.9%,111%,105%,102%,
CC1(C)N=C(N)N=C(N)N1c1ccc(CCc2ccccc2)c(Cl)c1,26.2%,16.8%,36.3%,38%,36.3%,28.1%,23.7%,69.3%,104%,30.3%,,17.6%,13.4%,10.2%,15.3%,13.5%,
O=C(Nc1cccc(-n2cc(-c3ccncc3)c(-c3cc(O)cc(Cl)c3)n2)c1)c1cc(C(F)(F)F)cc(C(F)(F)F)c1,32.1%,39.6%,70.7%,59.6%,68.8%,73%,15.2%,65.9%,46.9%,26.3%,45.6%,61%,23%,,28.9%,21.2%,
CCN1CCC(CCOC)(CN2c3ccccc3Sc3ccc(Cl)cc32)C1 (stereo unspecified),47.4%,73.7%,54.4%,46.3%,78.7%,30.7%,64.8%,51.5%,75.8%,70.5%,10.9%,54%,22.9%,28.8%,40.5%,29.8%,
c1ccc2c(c1)oc1c3cccnc3ccc21,97.1%,99.7%,100%,83%,87.7%,54.4%,106%,93.1%,99.7%,39%,110%,100%,13%,84.4%,92.7%,98.9%,
N#CCCN(NC(=O)OCc1ccccc1)C(=O)OCc1ccccc1,110%,99%,108%,111%,122%,118%,118%,103%,105%,109%,105%,102%,107%,95.4%,106%,109%,
COc1cc(/C=N/NC(=O)c2ccccc2Nc2cccc(C(F)(F)F)c2)cc(OC)c1OC,236%,34.3%,62.1%,9.6% (active),16.1%,-17.1% (active),-53.8% (active),12.2%,12.6%,29.6%,-34% (active),3.91% (active),5.18% (active),158%,28.2%,16.6%,
O=C(/C(=C/c1ccccc1)CN1CCCCC1)c1ccccc1,-6.34% (active),11%,-66.5% (active),12%,31%,-7.89% (active),-92.7% (active),47.5%,4.84% (active),,6.16% (active),0.239% (active),-22% (active),-87.4% (active),-91% (active),-75.8% (active),-56.6% (active)
CC(C)(C)NC/C(=C\c1ccccc1)C(=O)c1ccccc1,-0.943% (active),-29.1% (active),-42.7% (active),30.7%,57.9%,0.595% (active),-43.1% (active),38.2%,-30.7% (active),,4.28% (active),-30.6% (active),7.56% (active),-95.3% (active),-78.6% (active),14%,15.8%
Cn1c(N)c(N=Nc2ccc(S(=O)(=O)Nc3nccs3)cc2)c(=O)n(C)c1=O,100%,100%,115%,106%,103%,91.2%,103%,106%,96%,,101%,99%,101%,109%,95.9%,104%,97.9%
COc1ccc(-c2cc(-c3ccc(N(C)C)cc3)c(C#N)c(N3CCCC3)n2)cc1,38.7%,83.3%,64.8%,81.4%,72.7%,64.9%,105%,103%,61.8%,,90.4%,94.4%,103%,67.7%,83.6%,95.4%,74.4%
Cc1cc(N(CCCNc2ccnc3cc(Cl)ccc23)Cc2ccc3c(c2)OCO3)nc(N2CCCCC2)n1,-49.5% (active),-11.2% (active),4.69% (active),-9.93% (active),31.3%,-51.1% (active),-71.8% (active),-32.4% (active),7.45% (active),,-74.6% (active),-39.4% (active),-14.3% (active),-43.9% (active),-57.6% (active),10.4%,-24% (active)
C[C@@H]1C=C2C(=O)O[C@@H]3CC[C@H](C1)[C@]23O,75.8%,78.3%,104%,76.5%,105%,42.2%,66.9%,96.4%,93.2%,,57.7%,48.8%,36.8%,48.7%,99.9%,100%,54.4%
